Results on 8 compounds are retold here after PubChem BioAssay (NCATS).

A number with no mark means an inactive call. Records with an inconclusive call do not appear. Activity calls are given as the source filed them. Unless noted, calls come from the whole dose curve; as a rule, active = well fitted curve in the direction sought with a large enough effect; inconclusive = small, poorly fitted or top-dose-only effect, or another doubt; inactive = no such curve, though single readings can be large; an effect the other way counts as inactive or inconclusive.

For assay [1], the target named is Lysosomal acid glucosylceramidase (Homo sapiens) (UniProt P04062). The assay is described as follows: Glucocerebrosidase-p2 (AID 348; in the data active = potency below about 10 µM; note: potency is the fitted concentration of half-maximal effect). The settings on record: purified GBA, blue fluorogenic substrate, 40 min. The method, boiled down:
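Normal human glucocerebrosidase (0.2 nM) with blue fluorogenic substrate (80 uM final) in citrate/phosphate pH 5.9 with 10mM sodium taurocholate, 0.01% tween-20; 40 min RT, NaOH/glycine stop; fluorescence Ex 365/Em 440; AC50 from a titration from 0.6 nM upwards.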

A short description of assay [2]: AP1 Signaling Pathway (AID 357; active = well fitted curve in either direction with a large enough effect, not every such curve was filed as active;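 note: ME-180 reporter cells stimulated with EGF at its EC50 level; % is set by controls: 0 for no effect and ±100 for the full control effect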). The settings on record: ME-180 AP-1-bla reporter, EGF-induced, beta-lactamase ratio, 5 h; at 7.69 µM (top of the series) unless noted. The method, boiled down:
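In this screen, ME-180 cells in Opti-MEM with 0.5% dialyzed FBS received EC50 EGF and compound titrations for 5 h. AP-1 reporter beta-lactamase was detected via CCF4 ratio, giving AC50 for positive and negative modulators.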

Assay [3] has as its target Cytochrome P450 1A2 (Homo sapiens) (UniProt P05177). Briefly: p450-cyp1a2 (AID 410; calls by dose curve; note: potency is the fitted concentration of half-maximal effect;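 for activity change, negative = inhibition: -100% = full effect of reference inhibitor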). To be noted: recombinant CYP1A2, luciferin-ME demethylation, luminescence; series mostly up to 57 µM. The method, boiled down:
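20nM CYP1A2, 100uM Luciferin-ME (=Km), 100mM KPO4; cpd 10 min RT; +NADPH regen, 60 min RT; stop/detect 20 min; luminescence. Normalized to furafylline 57 uM = full inhibition.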

Assay [4] can be described thus: NFAT Signaling Pathway (AID 444; active = well fitted curve in either direction with a large enough effect, not every such curve was filed as active;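 note: carbachol stimulus at about its EC50 of 1 µM final; % is set by controls: 0 for no effect and ±100 for the full control effect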). The settings on record: Jurkat NFAT-bla M1, carbachol, beta-lactamase ratio, 5 h; at 7.69 µM (top of the series) unless noted. The method, boiled down: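 Read-out: CCF4 FRET ratio (460 nm/530 nm) after 1 h RT dye loading, used for %activity and AC50 from titration series. Cells: Jurkat NFAT-β-lactamase/M1 line, treated with compound plus 1 uM carbachol for 5 h, 37 °C.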

Assay [5] is described as follows: Stat Signaling Pathway (AID 446; active = well fitted curve in either direction with a large enough effect, not every such curve was filed as active;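 note: ME-180 cervical cancer cells given 40 pM IL-6 alongside compound; SIE-controlled beta-lactamase reporter measured as 460/530 nm FRET emission ratio; % is set by controls: 0 for no effect and ±100 for the full control effect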). To be noted: ME-180 (cervical carcinoma) SIE beta-lactamase reporter, IL-6 stimulated, 5 h; at 7.69 µM (top of the series) unless noted. The method, boiled down: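 Emission at 460 and 530 nm (excitation 405 nm) reports SIE-controlled beta-lactamase in ME-180 cells. Cells received compound with 40 pM IL-6 for 5 hrs at 37 C; data scaled between 300 pM IL-6 and 125 nM JAK-inhibitor controls.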

Assay [6] deals with Glucocorticoid receptor (Homo sapiens) (UniProt P04150). The assay is described as follows: GR-GFP Redistribution (AID 450;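 active = compounds whose dose series gives a full or clear partial fitted curve of increased nuclear translocation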; note: potency is the fitted concentration of half-maximal effect). The settings on record: U2OS GR-GFP nuclear translocation, laser cytometry, 2 h.
Assay [7] shares this target. Briefly: GR-EFC Redistribution (AID 451; calls by dose curve; note: potency is the fitted concentration of half-maximal effect). To be noted: CHO-K1 GR-EFC translocation, beta-gal luminescence, 2 h. The method, boiled down:
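Translocation of GR-ED fusion to nuclear EA restores b-gal, read by luminescence after 1 h room-temperature detection. Engineered CHO-K1 biosensor cells, 1,000/well, exposed 2 h at 37 C to titrations up to 46 uM final.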

Assay [8] concerns the target Mitogen-activated protein kinase 10 (Mus musculus) (UniProt Q61831). Briefly: JNK3 AlphaScreen Assay (AID 530; active = well fitted curve in either direction with a large enough effect, not every such curve was filed as active;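 note: kinase came from lysate of stimulated human HepG2 cells; signal reports phosphorylation of biotinylated GST-cJun 1-79 at Ser73 with 10 µM ATP; % is set by controls: 0 for no effect and ±100 for the full control effect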). The settings on record: JNK3 lysate, c-Jun phosphorylation; series mostly up to 57.1 µM. The method, boiled down:
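Kinase buffer: 20 mM Tris-HCl pH 7.6, 10 mM MgCl2, 1 mM DTT, 0.1 mM Na3VO4, 0.01% Tween-20; ATP 10 uM. Substrate biotin-GST-cJun(1-79), enzyme from activated HepG2 lysates. Detection by Ser73 phospho-antibody AlphaScreen.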
In general terms: In Alpha technology, singlet oxygen from a donor bead excites a nearby acceptor bead.

In assay [9] the target is Dual specificity protein kinase CLK4 (Homo sapiens) (UniProt Q9HAZ1). Briefly: qHTS Assay for Inhibitors of CDC-like Kinase 4 (Kinase-Glo Assay) (AID 1770). Note: nearly all actives have a fitted effect of over 65% in size. Note: potency is the fitted concentration of half-maximal effect. The settings on record: recombinant Clk4, Kinase-Glo ATP depletion luminescence; series mostly up to 66.7 µM. The method, boiled down:
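Inhibition was judged from remaining ATP, measured by Ultra-Glo luciferase bioluminescence after Clk4 (25 nM) had acted on RS peptide at 1 uM ATP for 4.5 hours, room temperature.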
(In general: qHTS replaces the single test concentration by a dilution series.)

The target is the same in assay [10]. The assay is described as follows: qHTS Assay for Inhibitors of CDC-like Kinase 4 (ADP-Glo Assay) (AID 1771). Note: nearly all actives have a fitted effect of over 70% in size. Note: potency is the fitted concentration of half-maximal effect. To be noted: recombinant CLK4, ADP-Glo luminescence; series mostly up to 80 µM. The method, boiled down:
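25 nM Clk4, 100 uM RS peptide, 1 uM ATP (final); 2 mM MgCl2, 0.5 mM EGTA, 2.5 mM DTT, 0.01% Triton X-100; 1 hr RT. ADP-Glo readout: ATP depletion 45 min, conversion/luciferase 30 min, luminescence.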

For assay [11] the target is unchanged. The assay is described as follows: qHTS Assay for Inhibitors of CDC-like Kinase 4 (ADP-FP Assay) (AID 1795).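 Note: recombinant human CLK4 phosphorylating RS repeat peptide at 1 µM ATP; % is set by controls: 0 for no effect and ±100 for the full control effect; nearly all actives have a fitted effect of over 60% in size.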 The settings on record: Transcreener ADP fluorescence polarization; series mostly up to 50 µM. The method, boiled down:
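Inhibition of ADP formation by 6.25 nM Clk4 is measured using 1 uM ATP and 100 uM RS repeat peptide over one hour. Produced ADP displaces a fluorescent tracer from antibody, lowering polarization.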

Assay [12] addresses Ubiquitin carboxyl-terminal hydrolase 1 (Homo sapiens) (UniProt O94782). The assay is described as follows: Inhibitors of USP1/UAF1: Pilot qHTS (AID 504865).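 Note: rhodamine fluorescence freed from ubiquitin-rhodamine substrate followed over time; top concentration of the series differs between compounds; % is set by controls: 0 for no effect and ±100 for the full control effect; nearly all actives have a fitted effect of over 35% in size.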 The settings on record: purified USP1/UAF1, Ub-rhodamine cleavage fluorescence; series mostly up to 54.9 µM. The method, boiled down: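 Kinetic fluorescence assay: 1nM USP1/UAF1, 15 min compound preincubation, then 150nM Ub-Rho; 480/540 nm.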

The nature of assay [13]: Primary qHTS for small molecule stabilizers of the endoplasmic reticulum resident proteome: Secreted ER Calcium Modulated Protein (SERCaMP) assay (AID 1508630). Note: % is set by controls: 0 for no effect and ±100 for the full control effect. The settings on record: SH-SY5Y GLuc-SERCaMP (Gaussia luciferase released on ER calcium loss) secretion, thapsigargin, luminescence; series mostly up to 38.4 µM. The method, boiled down:
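The SH-SY5Y reporter protocol was run at 3 concentrations up to 38.3 uM (primary) or 11 concentrations (follow-up): 16 h compound, 100 nM thapsigargin for 4 h, then extracellular luciferase luminescence.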

Assay [14] deals with 3',5'-cyclic-AMP phosphodiesterase 4B (Homo sapiens) (UniProt Q07343). Briefly: qHTS Assay for Inhibitors of PDE-IV (AID 607; active = well fitted activation curve with a large enough effect in the main read-out, with a control signal flat, not every such curve was filed as active; note: % of control where 0% means no effect). The settings on record: HEK293 ACTOne CNG channel cells, membrane potential fluorescence; series mostly up to 22.9 µM. The method, boiled down:
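The readout is membrane depolarisation from a cAMP-sensing CNG channel, detected with a potential dye at ex 535/em 590. Cells were HEK293-derived (endogenous PDE-IV) at 1000 cells/well, titrated up to 22.9 uM final.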

Assay [15] concerns the target Cytochrome P450 3A4 (Homo sapiens) (UniProt P08684). Briefly: qHTS Assay for Inhibitors and Substrates of Cytochrome P450 3A4 (AID 884). Note: potency is the fitted concentration of half-maximal effect; nearly all actives have a fitted effect of over 50% in size. The settings on record: recombinant CYP3A4, Luciferin-PPXE luminescence; series mostly up to 57.1 µM. The method, boiled down:
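Luminescent readout of luciferin produced by CYP3A4 (20 nM) dealkylation of Luciferin-PPXE, 25 uM (its KM). NADPH-driven reaction ran 60 min at RT after 10 min compound preincubation; data scaled to 57 uM ketoconazole as 100% inhibition.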

Assay [16] shares this target. The assay is described as follows: qHTS Assay for Activators of Cytochrome P450 3A4 (AID 885). Note: nearly all actives have a fitted effect of over 65% in size. To be noted: recombinant CYP3A4, Luciferin-PPXE luminescence, 60 min; series mostly up to 57.1 µM. The method, boiled down: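 Activators are scored by enhanced luminescence from CYP3A4 conversion of luciferin-PPXE (25uM, equal to KM) to luciferin, after 60 min at RT with an NADPH-regenerating system.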

Assay [17] deals with Rap guanine nucleotide exchange factor 3 (Homo sapiens) (UniProt O95398). The assay is described as follows: Confirmatory qHTS for agonist of cAMP-regulated guanine nucleotide exchange factor 3 (EPAC1) (AID 1645881).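 Note: EPAC1 catalysed release of BODIPY-GDP from Rap1B seen as fluorescence loss; 100% = effect of cAMP agonist control; nearly all actives have a fitted effect of over 75% in size.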 The settings on record: EPAC1 Rap1B BODIPY-GDP exchange fluorescence; series mostly up to 154 µM.
In assay [18] the target is Rap guanine nucleotide exchange factor 4 (Homo sapiens) (UniProt Q8WZA2). Briefly: Confirmatory qHTS for agonist of cAMP-regulated guanine nucleotide exchange factor 4 (EPAC2) (AID 1645884).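 Note: nucleotide exchange releases bodipy-GDP from Rap1 and this lowers its fluorescence; % is set by controls: 0 for no effect and ±100 for the full control effect; nearly all actives have a fitted effect of over 65% in size.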 The settings on record: EPAC2 GEF activity, Rap1B-BODIPY-GDP fluorescence; series mostly up to 154 µM.
Assay [19] has as its target Cytochrome P450 2C19 (Homo sapiens) (UniProt P33261). Briefly: qHTS Assay for Inhibitors and Substrates of Cytochrome P450 2C19 (AID 899). Note: potency is the fitted concentration of half-maximal effect; nearly all actives have a fitted effect of over 60% in size. To be noted: recombinant CYP2C19, luciferin-H EGE luminescence; series mostly up to 57.1 µM. The method, boiled down: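 Luminescence readout of luciferin formed from 10uM Luciferin-H EGE (KM level) by 5 nM CYP2C19 in 50mM KPO4. 60 min NADPH-driven reaction at 37C after 10 min compound preincubation; data scaled to 57uM ketoconazole inhibition.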

Chain of Glucocorticoid receptor (Homo sapiens) (P04150 whole entry, looked up): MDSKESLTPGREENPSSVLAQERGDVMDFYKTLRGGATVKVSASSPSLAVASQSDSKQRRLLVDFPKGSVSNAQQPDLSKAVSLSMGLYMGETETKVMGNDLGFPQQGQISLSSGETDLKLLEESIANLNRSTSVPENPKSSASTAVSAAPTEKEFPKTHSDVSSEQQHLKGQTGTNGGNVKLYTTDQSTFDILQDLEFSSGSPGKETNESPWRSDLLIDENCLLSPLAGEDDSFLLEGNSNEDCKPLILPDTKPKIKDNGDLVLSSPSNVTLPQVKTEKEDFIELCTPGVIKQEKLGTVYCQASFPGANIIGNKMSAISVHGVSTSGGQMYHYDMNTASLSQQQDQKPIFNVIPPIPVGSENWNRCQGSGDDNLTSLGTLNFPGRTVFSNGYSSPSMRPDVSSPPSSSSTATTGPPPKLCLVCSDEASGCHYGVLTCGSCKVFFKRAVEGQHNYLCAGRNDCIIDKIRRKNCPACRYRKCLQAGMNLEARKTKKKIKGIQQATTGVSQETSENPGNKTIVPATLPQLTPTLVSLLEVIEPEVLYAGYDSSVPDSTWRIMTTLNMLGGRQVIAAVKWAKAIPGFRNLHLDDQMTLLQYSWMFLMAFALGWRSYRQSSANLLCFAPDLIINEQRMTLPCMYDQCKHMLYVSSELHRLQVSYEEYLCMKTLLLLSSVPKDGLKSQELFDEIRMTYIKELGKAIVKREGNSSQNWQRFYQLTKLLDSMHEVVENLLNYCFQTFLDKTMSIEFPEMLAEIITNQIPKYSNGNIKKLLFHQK
Chain of Cytochrome P450 1A2 (Homo sapiens) (P05177 whole entry, looked up): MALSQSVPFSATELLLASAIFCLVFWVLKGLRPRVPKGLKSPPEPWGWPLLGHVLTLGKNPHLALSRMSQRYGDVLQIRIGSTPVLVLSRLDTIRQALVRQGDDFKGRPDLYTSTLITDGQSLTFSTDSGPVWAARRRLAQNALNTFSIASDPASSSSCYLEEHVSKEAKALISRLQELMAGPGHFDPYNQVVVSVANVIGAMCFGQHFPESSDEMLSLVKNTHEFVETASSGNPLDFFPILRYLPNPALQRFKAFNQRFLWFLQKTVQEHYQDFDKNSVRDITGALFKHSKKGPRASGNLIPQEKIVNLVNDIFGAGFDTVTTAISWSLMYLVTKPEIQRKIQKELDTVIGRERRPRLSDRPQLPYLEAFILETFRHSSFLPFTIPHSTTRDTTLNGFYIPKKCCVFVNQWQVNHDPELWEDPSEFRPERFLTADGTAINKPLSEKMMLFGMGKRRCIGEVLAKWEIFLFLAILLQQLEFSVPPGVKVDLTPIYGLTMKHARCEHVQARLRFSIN
Chain of 3',5'-cyclic-AMP phosphodiesterase 4B (Homo sapiens) (Q07343 whole entry, looked up): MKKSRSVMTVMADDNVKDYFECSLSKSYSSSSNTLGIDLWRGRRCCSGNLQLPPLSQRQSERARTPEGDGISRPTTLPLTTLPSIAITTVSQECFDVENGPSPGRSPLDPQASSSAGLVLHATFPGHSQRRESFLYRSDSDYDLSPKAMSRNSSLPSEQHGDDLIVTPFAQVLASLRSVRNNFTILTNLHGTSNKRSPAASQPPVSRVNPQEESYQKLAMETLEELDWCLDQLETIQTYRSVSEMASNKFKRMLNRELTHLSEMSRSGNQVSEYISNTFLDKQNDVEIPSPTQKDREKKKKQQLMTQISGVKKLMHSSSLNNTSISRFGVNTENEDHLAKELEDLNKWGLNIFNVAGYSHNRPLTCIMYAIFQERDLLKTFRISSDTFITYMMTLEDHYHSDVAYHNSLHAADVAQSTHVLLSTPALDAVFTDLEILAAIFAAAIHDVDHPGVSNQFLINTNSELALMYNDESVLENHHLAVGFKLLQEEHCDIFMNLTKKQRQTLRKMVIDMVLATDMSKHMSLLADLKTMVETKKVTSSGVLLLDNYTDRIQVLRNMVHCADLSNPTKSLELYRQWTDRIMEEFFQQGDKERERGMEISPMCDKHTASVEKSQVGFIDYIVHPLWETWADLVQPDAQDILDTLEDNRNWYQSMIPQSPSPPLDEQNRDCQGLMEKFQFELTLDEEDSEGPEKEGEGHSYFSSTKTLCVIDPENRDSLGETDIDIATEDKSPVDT
Chain of Lysosomal acid glucosylceramidase (Homo sapiens) (P04062 whole entry, looked up): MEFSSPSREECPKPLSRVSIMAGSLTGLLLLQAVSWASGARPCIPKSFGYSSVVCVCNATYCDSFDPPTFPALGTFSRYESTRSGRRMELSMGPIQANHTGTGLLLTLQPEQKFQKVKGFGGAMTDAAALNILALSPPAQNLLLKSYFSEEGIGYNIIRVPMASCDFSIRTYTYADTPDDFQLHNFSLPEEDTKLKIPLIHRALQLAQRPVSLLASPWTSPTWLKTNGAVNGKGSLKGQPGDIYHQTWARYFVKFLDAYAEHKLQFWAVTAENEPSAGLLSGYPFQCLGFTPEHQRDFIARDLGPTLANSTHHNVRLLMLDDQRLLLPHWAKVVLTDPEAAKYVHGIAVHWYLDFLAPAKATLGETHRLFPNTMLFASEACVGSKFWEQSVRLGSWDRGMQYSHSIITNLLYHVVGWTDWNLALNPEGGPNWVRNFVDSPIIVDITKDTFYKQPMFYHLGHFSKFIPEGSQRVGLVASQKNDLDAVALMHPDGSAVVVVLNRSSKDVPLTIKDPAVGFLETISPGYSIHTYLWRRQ
Chain of Ubiquitin carboxyl-terminal hydrolase 1 (Homo sapiens) (O94782 whole entry, looked up): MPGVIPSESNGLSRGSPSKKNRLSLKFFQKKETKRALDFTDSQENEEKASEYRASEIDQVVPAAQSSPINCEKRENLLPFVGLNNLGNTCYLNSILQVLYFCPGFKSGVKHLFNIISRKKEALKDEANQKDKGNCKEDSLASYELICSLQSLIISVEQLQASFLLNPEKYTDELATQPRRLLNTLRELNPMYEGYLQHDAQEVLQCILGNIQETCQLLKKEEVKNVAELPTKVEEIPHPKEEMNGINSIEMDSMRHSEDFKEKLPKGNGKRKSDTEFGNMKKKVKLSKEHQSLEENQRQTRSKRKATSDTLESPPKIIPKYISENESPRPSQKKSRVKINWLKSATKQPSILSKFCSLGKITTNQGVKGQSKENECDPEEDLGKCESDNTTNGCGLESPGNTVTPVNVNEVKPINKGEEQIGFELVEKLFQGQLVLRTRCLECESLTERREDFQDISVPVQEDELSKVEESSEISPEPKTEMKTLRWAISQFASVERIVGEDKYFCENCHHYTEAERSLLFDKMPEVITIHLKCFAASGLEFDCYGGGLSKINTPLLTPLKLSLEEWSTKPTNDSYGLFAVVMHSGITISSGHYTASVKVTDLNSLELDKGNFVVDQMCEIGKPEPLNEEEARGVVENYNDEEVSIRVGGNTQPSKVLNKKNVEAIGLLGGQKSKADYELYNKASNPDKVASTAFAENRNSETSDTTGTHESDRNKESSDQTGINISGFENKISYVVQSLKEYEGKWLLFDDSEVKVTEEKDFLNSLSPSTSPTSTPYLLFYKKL
Chain of Cytochrome P450 3A4 (Homo sapiens) (P08684 whole entry, looked up): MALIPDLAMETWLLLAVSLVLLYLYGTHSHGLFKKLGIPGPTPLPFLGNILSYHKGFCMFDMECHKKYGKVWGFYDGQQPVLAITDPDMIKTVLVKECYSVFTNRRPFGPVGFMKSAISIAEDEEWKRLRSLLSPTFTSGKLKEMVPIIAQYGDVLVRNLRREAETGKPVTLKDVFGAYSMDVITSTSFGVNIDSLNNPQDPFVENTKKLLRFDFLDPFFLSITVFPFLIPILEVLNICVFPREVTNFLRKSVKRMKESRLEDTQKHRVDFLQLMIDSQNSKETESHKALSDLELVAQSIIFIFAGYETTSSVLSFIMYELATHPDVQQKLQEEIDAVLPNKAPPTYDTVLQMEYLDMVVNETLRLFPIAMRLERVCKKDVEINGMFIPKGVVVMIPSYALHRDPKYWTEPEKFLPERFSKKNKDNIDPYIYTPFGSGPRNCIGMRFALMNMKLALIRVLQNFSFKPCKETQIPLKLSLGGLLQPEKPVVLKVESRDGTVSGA
Chain of Dual specificity protein kinase CLK4 (Homo sapiens) (Q9HAZ1 whole entry, looked up): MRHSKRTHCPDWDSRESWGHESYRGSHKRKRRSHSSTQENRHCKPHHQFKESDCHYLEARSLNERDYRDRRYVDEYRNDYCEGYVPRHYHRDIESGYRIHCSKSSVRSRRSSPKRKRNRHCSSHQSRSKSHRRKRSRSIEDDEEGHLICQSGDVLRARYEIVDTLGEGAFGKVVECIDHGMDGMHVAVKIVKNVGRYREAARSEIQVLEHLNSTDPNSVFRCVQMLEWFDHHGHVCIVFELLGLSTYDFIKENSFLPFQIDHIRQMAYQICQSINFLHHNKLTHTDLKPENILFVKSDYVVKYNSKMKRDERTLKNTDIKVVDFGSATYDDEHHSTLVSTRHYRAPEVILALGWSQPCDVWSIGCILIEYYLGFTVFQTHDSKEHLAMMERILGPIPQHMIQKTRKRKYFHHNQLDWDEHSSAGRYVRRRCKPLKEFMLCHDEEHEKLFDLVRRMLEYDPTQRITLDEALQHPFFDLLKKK
Chain of Cytochrome P450 2C19 (Homo sapiens) (P33261 whole entry, looked up): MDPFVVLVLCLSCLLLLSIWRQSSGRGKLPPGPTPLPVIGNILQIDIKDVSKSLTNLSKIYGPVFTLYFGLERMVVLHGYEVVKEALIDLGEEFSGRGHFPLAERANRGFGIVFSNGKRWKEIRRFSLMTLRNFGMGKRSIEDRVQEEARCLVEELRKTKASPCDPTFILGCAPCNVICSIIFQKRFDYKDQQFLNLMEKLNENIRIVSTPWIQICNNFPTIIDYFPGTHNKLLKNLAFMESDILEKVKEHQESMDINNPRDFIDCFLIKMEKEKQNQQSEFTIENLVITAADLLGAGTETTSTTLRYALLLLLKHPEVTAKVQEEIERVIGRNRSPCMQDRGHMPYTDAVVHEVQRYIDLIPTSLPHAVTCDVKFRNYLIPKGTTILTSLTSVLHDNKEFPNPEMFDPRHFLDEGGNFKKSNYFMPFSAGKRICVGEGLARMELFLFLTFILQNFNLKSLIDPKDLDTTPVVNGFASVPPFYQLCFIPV

For the compound `COc1cccc(Cn2c(=O)c(-c3ccc(Cl)cc3)nc3cnc(OC)nc32)c1`, the Potency was greater than 11.4 µM in [1], 3.98 µM (active) in [3], greater than 9.22 µM in assay [6] and greater than 46 µM in assay [7]. The activity change, negative = inhibition in assay [2] is -15.4%; in assay [4] it was 8.55%. In addition, the activity, negative = inhibition in assay [5] is 4.34%. The Potency result in assay [8], in assay [9], in assay [10], in assay [11] and in [12] was “inactive” in each case. Further, the outcome in assay [13] was inactive.
As to `Cc1nc2cnc(N(C)C)nc2n(-c2ccccc2)c1=O`, the Potency in assay [1] was greater than 11.4 µM; in [3], 2 µM (active); in assay [6], greater than 46 µM; in [7], greater than 46 µM. Also, the activity change, negative = inhibition was -7.75% in [2] and 9.3% in assay [4]. The activity, negative = inhibition in [5] is -16.5%. Besides, the Potency result in assay [8], in [14], in assay [9], in [10], in [11] and in assay [12] was “inactive” in each case. Further, the outcome in assay [13] was inactive.
With `Cn1cc(-c2nc3cnc(Oc4ccccc4)nc3n(Cc3cccs3)c2=O)c2ccccc21`, the Potency was greater than 11.4 µM in [1], 3.16 µM (active) in [3], greater than 9.22 µM in assay [6] and greater than 46 µM in assay [7]. In addition, the activity change, negative = inhibition in [2] was 7.68%; in [4] it was 23.5%. Also, the activity, negative = inhibition in assay [5] is 11%. Further, the Potency entry in assay [8], in [14], in assay [9], in assay [10], in [11] and in assay [12] was “inactive” each time. Besides, the result in assay [13] was inactive.
For `COc1ccc(C(=O)N2CCC[C@@]3(CCN(Cc4cc(C(F)(F)F)cc(C(F)(F)F)c4)C3)C2)cc1`, the Potency in assay [1] is greater than 11.4 µM; in assay [7] it was greater than 46 µM; in assay [15] it was 3.16 µM (active). Also, the activity change, negative = inhibition is 16.8% in assay [2] and -5.26% in assay [4]. Moreover, the Potency result in assay [3], in assay [8], in assay [16], in assay [17] and in [18] was “inactive” each time. Moreover, the activity, negative = inhibition in assay [5] is -1.38%. For the same compound, the result in [13] was inactive.
On to `O=C(CCCCCN1C(=O)c2cccc3cccc(c23)C1=O)NO`, for which the result in assay [13] was inactive.
For the compound `O=c1c(-c2cc(F)cc(F)c2)nc2cncnc2n1C1CC1`, the Potency in [1] was greater than 11.4 µM; in [3], 1.26 µM (active); in assay [6] it was greater than 9.22 µM; in assay [7], greater than 46 µM. The activity change, negative = inhibition in [2] was -12%; in assay [4], 2.52%. The activity, negative = inhibition in [5] is -11.9%. In addition, the Potency entry in assay [8], in [14], in assay [16], in [9], in assay [10] and in assay [11] was “inactive” in each case. Moreover, the Potency result in [12] is “inactive”. Further, the result in [13] was inactive.
With `CCNc1ncc2nc(-c3cn(C)c4ccccc34)c(=O)n(C[C@H]3CCCO3)c2n1`, the Potency was greater than 11.4 µM in assay [1], 10 µM (active) in assay [3], greater than 9.22 µM in [6] and greater than 46 µM in [7]. Further, the activity change, negative = inhibition is -16.7% in assay [2] and 16.3% in assay [4]. The activity, negative = inhibition in assay [5] was 9.05%. Further, the Potency entry in assay [8], in [9], in assay [10], in assay [11] and in assay [12] was “inactive” throughout. Also, the outcome in [13] was inactive.
As to `COc1ccc(CNc2ccnc(-c3cccc(C#N)c3)n2)c(OC)c1`, the Potency was 2.51 µM (active) in [3]; greater than 46 µM in assay [6]; greater than 46 µM in assay [7]; 2 µM (active) in assay [15]; 3.98 µM (active) in [19]; 15.8 µM (active) in [9]. The Potency in [10] was 10 µM (active). Besides, the Potency result in [8], in assay [16], in assay [12], in assay [17] and in [18] was “inactive” each time. Moreover, in assay [13], the result was inactive.
